# Measurements: the supplement of paper PMC12067093, “Discovery and optimisation of a covalent ligand for TRIM25 and its application to targeted protein ubiquitination” (Chemical Science, 2025)
# Of roughly 21,000 targets only a part is listed; those with the largest changes were picked by preference.
# Compound: CC1Cc2ccccc2N1C(=O)C1CCCN(C1)C(=O)CCl (mixture of isomers) [TRIM25 ligand 11 (diastereomer mixture)]
# Test: probe-labelled cysteine peptide fold change vs DMSO (competition) (log2 fold change); higher = less target engagement (more negative = stronger competition)
# Conditions: THP-1, incubation time: 4 h
# 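Also: competitive chemoproteomic profiling in live THP-1 cells with an iodoacetamide desthiobiotin (IA-DTB) probe, comparing probe-labelled peptide intensities in compound-treated cells against DMSO-treated controls.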
# Sequence of UniProt Q9UJV9 (Q9UJV9 whole entry, looked up): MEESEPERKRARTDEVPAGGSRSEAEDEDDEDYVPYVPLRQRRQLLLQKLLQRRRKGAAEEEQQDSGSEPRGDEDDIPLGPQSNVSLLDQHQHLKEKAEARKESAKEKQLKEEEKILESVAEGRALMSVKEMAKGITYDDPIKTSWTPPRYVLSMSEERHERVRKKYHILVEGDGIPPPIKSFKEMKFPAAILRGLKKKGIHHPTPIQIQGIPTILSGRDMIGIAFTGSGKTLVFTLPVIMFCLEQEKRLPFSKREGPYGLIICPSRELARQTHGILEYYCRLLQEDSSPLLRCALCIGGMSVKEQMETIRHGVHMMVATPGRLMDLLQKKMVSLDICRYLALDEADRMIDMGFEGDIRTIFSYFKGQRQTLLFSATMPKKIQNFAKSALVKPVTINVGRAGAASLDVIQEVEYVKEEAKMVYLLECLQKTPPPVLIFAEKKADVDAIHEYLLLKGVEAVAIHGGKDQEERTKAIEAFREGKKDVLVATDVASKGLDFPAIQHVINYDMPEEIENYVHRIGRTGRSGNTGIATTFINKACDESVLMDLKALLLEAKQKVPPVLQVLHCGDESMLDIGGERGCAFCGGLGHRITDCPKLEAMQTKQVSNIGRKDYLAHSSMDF
# Sequence of UniProt Q86YQ8 (Q86YQ8 whole entry, looked up): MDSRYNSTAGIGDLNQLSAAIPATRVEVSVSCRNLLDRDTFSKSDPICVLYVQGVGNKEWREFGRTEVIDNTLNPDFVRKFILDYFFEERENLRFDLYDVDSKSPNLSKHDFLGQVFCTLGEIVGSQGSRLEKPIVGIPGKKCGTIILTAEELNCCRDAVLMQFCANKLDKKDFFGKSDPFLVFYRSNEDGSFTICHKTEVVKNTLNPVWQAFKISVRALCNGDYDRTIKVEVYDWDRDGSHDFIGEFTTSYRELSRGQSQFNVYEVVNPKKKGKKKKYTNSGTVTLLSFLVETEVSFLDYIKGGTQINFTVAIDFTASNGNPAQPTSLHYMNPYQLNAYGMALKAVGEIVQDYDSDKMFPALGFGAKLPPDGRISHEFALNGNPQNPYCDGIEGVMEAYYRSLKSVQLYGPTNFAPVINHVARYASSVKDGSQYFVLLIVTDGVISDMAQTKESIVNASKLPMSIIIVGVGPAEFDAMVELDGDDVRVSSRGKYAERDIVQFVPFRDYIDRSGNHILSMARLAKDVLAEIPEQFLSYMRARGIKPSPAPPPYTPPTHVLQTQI
# Sequence of UniProt O95786 (O95786 whole entry, looked up): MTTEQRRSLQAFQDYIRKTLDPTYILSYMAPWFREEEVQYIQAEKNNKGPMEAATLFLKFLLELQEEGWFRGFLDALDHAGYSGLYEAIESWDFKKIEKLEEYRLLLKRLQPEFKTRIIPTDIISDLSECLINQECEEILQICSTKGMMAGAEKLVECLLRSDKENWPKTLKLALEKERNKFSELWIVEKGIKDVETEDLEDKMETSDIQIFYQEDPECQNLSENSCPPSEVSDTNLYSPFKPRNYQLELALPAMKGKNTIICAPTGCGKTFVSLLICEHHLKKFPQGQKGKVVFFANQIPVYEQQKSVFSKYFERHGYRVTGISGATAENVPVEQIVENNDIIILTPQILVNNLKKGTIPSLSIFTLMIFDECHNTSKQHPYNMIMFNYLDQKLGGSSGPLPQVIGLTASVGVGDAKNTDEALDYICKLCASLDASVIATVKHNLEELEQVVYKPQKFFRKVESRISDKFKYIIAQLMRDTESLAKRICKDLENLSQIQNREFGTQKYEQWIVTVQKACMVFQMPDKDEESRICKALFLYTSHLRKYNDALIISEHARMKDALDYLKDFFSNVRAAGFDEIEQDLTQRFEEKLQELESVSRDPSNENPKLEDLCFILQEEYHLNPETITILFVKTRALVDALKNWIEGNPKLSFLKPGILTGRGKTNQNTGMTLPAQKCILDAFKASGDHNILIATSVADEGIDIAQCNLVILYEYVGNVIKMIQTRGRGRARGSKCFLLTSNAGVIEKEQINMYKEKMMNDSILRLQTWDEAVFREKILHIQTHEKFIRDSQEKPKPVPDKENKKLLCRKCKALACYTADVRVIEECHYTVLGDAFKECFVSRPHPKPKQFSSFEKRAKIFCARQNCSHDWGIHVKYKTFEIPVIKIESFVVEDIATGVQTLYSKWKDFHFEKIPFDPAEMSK
# Sequence of UniProt Q8TDJ6 (Q8TDJ6 whole entry, looked up): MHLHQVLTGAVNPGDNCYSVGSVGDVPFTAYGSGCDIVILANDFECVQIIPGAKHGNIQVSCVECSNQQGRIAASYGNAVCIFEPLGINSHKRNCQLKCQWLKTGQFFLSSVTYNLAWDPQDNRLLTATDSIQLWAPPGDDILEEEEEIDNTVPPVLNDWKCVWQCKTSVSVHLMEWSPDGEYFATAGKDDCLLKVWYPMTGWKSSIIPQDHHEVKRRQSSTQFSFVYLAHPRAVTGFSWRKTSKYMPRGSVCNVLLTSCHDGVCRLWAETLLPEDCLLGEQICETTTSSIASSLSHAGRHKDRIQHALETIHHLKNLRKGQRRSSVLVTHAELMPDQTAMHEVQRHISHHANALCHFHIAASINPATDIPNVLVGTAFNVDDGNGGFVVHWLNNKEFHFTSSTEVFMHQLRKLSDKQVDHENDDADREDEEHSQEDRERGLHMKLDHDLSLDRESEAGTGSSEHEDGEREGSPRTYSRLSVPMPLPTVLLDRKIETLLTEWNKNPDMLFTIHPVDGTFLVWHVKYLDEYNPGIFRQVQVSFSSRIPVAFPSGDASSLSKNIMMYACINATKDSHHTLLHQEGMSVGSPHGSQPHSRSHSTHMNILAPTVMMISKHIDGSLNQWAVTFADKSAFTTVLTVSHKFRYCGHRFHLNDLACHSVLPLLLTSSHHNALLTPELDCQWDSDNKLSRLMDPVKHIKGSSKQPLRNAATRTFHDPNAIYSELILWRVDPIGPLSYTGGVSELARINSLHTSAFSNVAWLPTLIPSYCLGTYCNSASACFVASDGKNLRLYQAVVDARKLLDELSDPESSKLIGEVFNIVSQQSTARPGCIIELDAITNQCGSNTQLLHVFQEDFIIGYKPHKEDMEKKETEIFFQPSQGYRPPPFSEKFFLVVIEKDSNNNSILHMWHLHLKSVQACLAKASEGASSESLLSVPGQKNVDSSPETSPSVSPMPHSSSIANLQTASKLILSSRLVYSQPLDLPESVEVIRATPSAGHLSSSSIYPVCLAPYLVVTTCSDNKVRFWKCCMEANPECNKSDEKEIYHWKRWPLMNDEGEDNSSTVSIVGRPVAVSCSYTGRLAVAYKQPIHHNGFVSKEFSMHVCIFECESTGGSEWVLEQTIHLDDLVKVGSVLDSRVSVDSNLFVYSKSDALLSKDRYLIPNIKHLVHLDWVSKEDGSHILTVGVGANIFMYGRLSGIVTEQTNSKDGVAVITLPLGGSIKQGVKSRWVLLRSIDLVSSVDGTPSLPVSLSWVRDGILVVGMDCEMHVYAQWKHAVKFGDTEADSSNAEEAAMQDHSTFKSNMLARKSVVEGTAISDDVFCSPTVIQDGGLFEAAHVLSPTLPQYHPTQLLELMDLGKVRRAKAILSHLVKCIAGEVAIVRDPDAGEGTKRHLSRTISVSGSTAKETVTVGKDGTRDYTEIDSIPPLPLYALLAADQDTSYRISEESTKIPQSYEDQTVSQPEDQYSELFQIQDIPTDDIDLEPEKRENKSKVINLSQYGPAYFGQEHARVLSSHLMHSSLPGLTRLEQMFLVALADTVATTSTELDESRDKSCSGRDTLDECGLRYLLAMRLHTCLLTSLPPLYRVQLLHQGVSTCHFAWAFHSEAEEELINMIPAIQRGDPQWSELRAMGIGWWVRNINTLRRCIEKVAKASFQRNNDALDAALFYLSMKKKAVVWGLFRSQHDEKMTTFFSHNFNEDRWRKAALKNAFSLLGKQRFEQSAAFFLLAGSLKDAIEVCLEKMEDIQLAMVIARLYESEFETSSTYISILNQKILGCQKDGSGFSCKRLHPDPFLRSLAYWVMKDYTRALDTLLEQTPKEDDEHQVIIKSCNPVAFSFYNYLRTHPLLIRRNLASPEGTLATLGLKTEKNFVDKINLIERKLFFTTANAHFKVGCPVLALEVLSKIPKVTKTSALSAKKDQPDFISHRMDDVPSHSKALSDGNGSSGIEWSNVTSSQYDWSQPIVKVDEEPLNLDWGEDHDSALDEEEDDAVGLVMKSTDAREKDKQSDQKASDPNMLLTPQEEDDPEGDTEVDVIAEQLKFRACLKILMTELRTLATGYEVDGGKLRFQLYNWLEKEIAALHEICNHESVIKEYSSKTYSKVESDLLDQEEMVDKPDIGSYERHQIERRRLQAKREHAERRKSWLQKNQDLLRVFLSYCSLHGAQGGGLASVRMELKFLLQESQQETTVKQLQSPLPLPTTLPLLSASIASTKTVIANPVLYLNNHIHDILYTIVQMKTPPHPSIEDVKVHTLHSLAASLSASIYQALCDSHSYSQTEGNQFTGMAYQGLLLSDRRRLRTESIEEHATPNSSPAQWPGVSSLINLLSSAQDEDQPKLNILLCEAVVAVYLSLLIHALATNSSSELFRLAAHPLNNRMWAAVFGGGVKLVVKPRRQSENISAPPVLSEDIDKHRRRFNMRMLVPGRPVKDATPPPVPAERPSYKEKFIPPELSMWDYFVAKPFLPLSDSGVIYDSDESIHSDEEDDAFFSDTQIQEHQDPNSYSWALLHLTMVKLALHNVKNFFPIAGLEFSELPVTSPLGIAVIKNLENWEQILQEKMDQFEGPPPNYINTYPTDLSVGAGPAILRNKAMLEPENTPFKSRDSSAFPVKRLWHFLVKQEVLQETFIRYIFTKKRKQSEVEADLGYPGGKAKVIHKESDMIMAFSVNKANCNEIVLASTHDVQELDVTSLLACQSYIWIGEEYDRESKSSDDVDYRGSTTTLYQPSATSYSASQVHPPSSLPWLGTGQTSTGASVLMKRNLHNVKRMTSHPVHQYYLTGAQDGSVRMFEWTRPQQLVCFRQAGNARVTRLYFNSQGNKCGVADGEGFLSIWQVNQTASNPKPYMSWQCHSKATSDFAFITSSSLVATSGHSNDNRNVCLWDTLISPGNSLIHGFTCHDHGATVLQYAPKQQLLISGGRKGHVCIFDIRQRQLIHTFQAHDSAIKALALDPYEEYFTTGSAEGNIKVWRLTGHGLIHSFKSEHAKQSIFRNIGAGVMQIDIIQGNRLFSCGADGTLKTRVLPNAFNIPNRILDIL
Target,probe-labelled cysteine peptide fold change (10 µM),probe-labelled cysteine peptide fold change (50 µM)
DBNL_Q9UJU6_97_KGACASHVSTMASFLK (UniProt Q9UJU6),-0.0713,-0.568
DYNC1H1_Q14204_3573_WQASSLPADDLCTENAIMLK (UniProt Q14204),-0.0171,-0.286
DDX41_Q9UJV9_540_ACDESVLMDLK (UniProt Q9UJV9),-0.0247,-0.111
CTR9_Q6PD62_196_TNPGCPAEVR (UniProt Q6PD62),-0.0355,0.0417
DNAJC2_Q99543_276_TLVDNAYSCDPR (UniProt Q99543),-0.0127,-0.0992
DOCK8_Q8NF50_590_IQFMCGEDASNAMPVIFGK (UniProt Q8NF50),-0.02,0.209
DDX6_P26196_324_VHCLNTLFSR (UniProt P26196),0.158,0.183
CRYZL1_O95825_177_VISTACSLEDK (UniProt O95825),0.0726,0.107
DHX30_Q7L2E3_286_LSTLTLLWPCPMTFVAK (UniProt Q7L2E3),-0.558,-0.944
DUS3L_Q96G46_358_RHQCEDIFGVQLEGAFPDTMTK (UniProt Q96G46),0.0341,0.0134
DIAPH2_O60879_484_LDIDLTHLIDSCVNK (UniProt O60879),0.0266,0.095
CTSZ_Q9UBR2_179_ECHAIR (UniProt Q9UBR2),-0.116,0.567
CYTH1_Q15438_323_EVEDSKKPNCFELYIPDNK (UniProt Q15438),-0.213,-0.14
DYNC1H1_Q14204_1977_MLSAVSQQVQCIQEALREHSNPNYDK (UniProt Q14204),-0.708,-0.193
CRIP1_P50238_56_TLTSGGHAEHEGKPYCNHPCYAAMFGPK (UniProt P50238),-0.889,-1.02
DHX37_Q8IY37_616_LCVVATNVAETSLTIPGIK (UniProt Q8IY37),-0.0366,0.0989
CUL4B_Q13620_248_YNLEELYQAVENLCSYK (UniProt Q13620),0.033,0.163
DNAJC10_Q8IXB1_161_EFDAAVNSGELWFVNFYSPGCSHCHDLAPTWR (UniProt Q8IXB1),0.476,-0.235
DECR2_Q9NUI1_22_HLFCPDLLR (UniProt Q9NUI1),0.0413,-0.0816
DLD_P09622_484_VCHAHPTLSEAFR (UniProt P09622),0.111,-0.123
DCAF10_Q5QP82_213_TLSEAHEDCVNNIR (UniProt Q5QP82),0.0726,-0.0884

Target,probe-labelled cysteine peptide fold change (10 µM),probe-labelled cysteine peptide fold change (50 µM)
CRYBG1_Q9Y4K1_594+609_EVQLPTCHSNEPEVVSVASCAPPQEEVLGNEHSHCTAELAAK (UniProt Q9Y4K1),-0.0918,-0.248
CUL2_Q13617_103_GADYMDCLYR (UniProt Q13617),0.191,0.129
DARS_P14868_130_IGSCTQQDVELHVQK (UniProt P14868),0.0673,0.0472
DPYSL2_Q16555_133_SCCDYSLHVDISEWHK (UniProt Q16555),0.131,-0.000105
DDB2_Q92466_322_VYSASQWDCPLGLIPHPHR (UniProt Q92466),0.0907,-0.0149
DMXL2_Q8TDJ6_62_HGNIQVSCVECSNQQGR (UniProt Q8TDJ6),-0.159,-0.593
DDX24_Q9GZR7_599_SLVFANSISCIK (UniProt Q9GZR7),0.479,0.567
DNM2_P50570-3_427_CVDLVVSELATVIK (UniProt P50570),-0.0402,0.0756
DLGAP5_Q15398_129_YRPDMPCFLLSNQNAVK (UniProt Q15398),-0.299,-0.594
DDX58_O95786_428_NTDEALDYICK (UniProt O95786),0.0328,0.169
CPNE8_Q86YQ8_118_HDFLGQVFCTLGEIVGSQGSR (UniProt Q86YQ8),0.132,0.595
DCTN1_Q14203_677_YEHALSQCSVDVYKK (UniProt Q14203),-0.0153,0.149
DIAPH1_O60610_964_LQFSEQVENIKPEIVSVTAACEELR (UniProt O60610),0.176,0.06
DECR2_Q9NUI1_53_HGCHTVIASR (UniProt Q9NUI1),0.317,0.574
DARS2_Q6PI48_202_MREYLCNLHGFVDIETPTLFKR (UniProt Q6PI48),-0.272,-0.129
DHX15_O43143_774_IAPQYYDMSNFPQCEAKR (UniProt O43143),-0.432,-0.211
DENND4B_O75064_180_GEGTPHTYCR (UniProt O75064),0.0109,0.131
DYNC1LI2_O43237_104_CNVWILDGDLYHK<|>DYNC1LI1_Q9Y6G9_117_CNVWILDGDLYHK (UniProt Q9Y6G9+O43237),-0.0068,0.0237
DSN1_Q9H410_191_CFEDSNGK (UniProt Q9H410),0.115,0.0971
DPP8_Q6V1X1_611_LSSPEDDPTCK (UniProt Q6V1X1),0.0995,0.0507
DHX37_Q8IY37_486_MLPAGGILVFLTGQAEVHALCR (UniProt Q8IY37),0.281,0.563
